In PubChem BioAssay (Tox21):
Records with an inconclusive call do not appear. Where a call stands in place of a potency, no number is given. Active and inactive are the calls of the source. Calls follow the shape of the dose curve; as a rule, active = well fitted cell-killing curve with a large enough effect in the repeat runs; inconclusive = weak or mixed curves, or effect the other way; inactive = no such curve, though single readings can be large or run the other way.

Assay: qHTS assay to identify small molecule antagonists of the vitamin D receptor (VDR) signaling pathway - cell viability counter screen (AID 743225); also: nearly all actives have a fitted effect of over 50% in size
Settings: VDR-bla HEK293T viability, CellTiter-Glo luminescence, 16 h; series mostly up to 61 µM
Text: U.S. Tox21 Program National Center for Advancing Translational Sciences [NCATS] NIH Chemical Genomics Center [NCGC] U.S. Environmental Protection Agency [EPA] National Institutes of Environmental Health Sciences [NIEHS] National Toxicology Program [NTP] U.S. Food and Drug Administration [FDA] Tox21 Assay Overview: The vitamin D receptor (VDR), a member of nuclear hormone receptor superfamily, plays a critical role in calcium homeostasis and bone metabolism. It is also involved in cell differentiation and growth, and thrombogenicity. To identify the compounds that inhibit VDR signaling, the VDR-UAS-bla HEK 293T cell line (Invitrogen, Carlsbad, CA, USA) containing a beta-lactamase reporter gene under the control of an upstream activator sequence (UAS) was used to screen the Tox21 10K compound library. The cytotoxicity of the Tox21 compound library against the VDR-bla cell line was tested in parallel by measuring the cell viability using CellTiter-Glo assay (Promega, Madison, WI) in the same wells.
Tox21 Assay Protocol Summary: VDR-bla cells were dispensed at 2,000 cells/5 uL of assay medium per well into black wall/clear-bottom 1536-well plates using a Multidrop Combi (Thermo Fisher Scientific, Waltham, MA) dispenser. After the assay plates were incubated at a 37C and 5% CO2 for 4 h, 23 nL of compounds dissolved in DMSO, positive controls or DMSO only was transferred to the assay plate by a Pintool station (Kalypsys, San Diego, CA), followed by addition of 1 uL of 1-alpha, 25-Dihydroxy Vitamin D3 (3 nM, final concentration in the wells) using a Bioraptr Flying Reagent Dispenser (FRD) workstation (Beckman Coulter, Indianapolis, IN). The plates were incubated at 37C and 5% CO2 for 16 h, and then 1 uL of LiveBLAzerTM B/G FRET substrate was added using a Bioraptr FRD. The plates were incubated at room temperature for 2 h and fluorescence intensity was measured by an Envision plate reader (PerkinElmer, Shelton, CT). For cell viability readout that measures cytotoxicity, 3 ul/well of CellTiter-Glo reagent was added into the assay plates using a Bioraptr FRD. After 30 min incubation at room temperature, the luminescence intensity in the plates was measured using a ViewLux plate reader (PerkinElmer).
Potency is read from the fitted curve at half-maximal effect.

Structure (SMILES)	Potency
Cc1cc(O)c(Cl)c(C)c1Cl	38.9 µM (active)
CCCCCCCC[P+](CCCCCCCC)(CCCCCCCC)CCCCCCCC	13.7 µM (active)
Cc1c(C)c2c(c(C)c1O)CCC(C)(COc1ccc(CC3SC(=O)NC3=O)cc1)O2 (stereo not given)	inactive
O=C1c2c(O)ccc(Nc3ccc(CCO)cc3)c2C(=O)c2c([N+](=O)[O-])ccc(O)c21	inactive
CCCCCCCCCCCC(=O)NCCCN(C)C	38.9 µM (active)
Cc1ccc(-n2nc(C(C)(C)C)cc2NC(=O)Nc2ccc(OCCN3CCOCC3)c3ccccc23)cc1	inactive
O=C(OCC1CO1)C1CCCCC1C(=O)OCC1CO1 (stereo not given)	inactive
O=C(O)c1ccc(Cl)c(Cl)c1	inactive
Cc1cc(N)c(S(=O)(=O)O)cc1Cl	inactive
CN1CCC(Nc2ncc3ncnc(Nc4ccc(F)c(Cl)c4)c3n2)CC1	21.3 µM (active)
CNC(=O)c1ccccc1	inactive
CCCCC(CC)COP(=O)(O)OCC(CC)CCCC (stereo not given)	inactive
CO[Si](CCCNc1ccccc1)(OC)OC	inactive
CC/C(=C(\c1ccc(O)cc1)c1ccc(OCCN(C)C)cc1)c1ccccc1	19.5 µM (active)
CCN(CC)CCCC(C)Nc1c2ccc(Cl)cc2nc2ccc(OC)cc12 (stereo not given)	23.9 µM (active)
CCCCCCCCCCC=O	inactive
Cc1ccc(O)c(C(C)(C)C)c1	21.8 µM (active)
CCCCCCC[N+](CC)(CC)CCCCc1ccc(Cl)cc1	inactive
Cc1onc(-c2c(Cl)cccc2Cl)c1C(=O)N[C@@H]1C(=O)N2[C@@H]1SC(C)(C)[C@@H]2C(=O)O	inactive
Cc1nc(-c2ccc3c(c2)CCN(CCC2CCC(NC(=O)/C=C/c4ccc(F)cc4)CC2)CC3)no1 (stereo not given)	inactive

Structure (SMILES)	Potency
Oc1ccc(Cl)cc1Sc1cc(Cl)ccc1O	30.8 µM (active)
CN(C)[C@@H]1C(=O)C(C(N)=O)=C(O)[C@@]2(O)C(=O)C3=C(O)c4c(O)cccc4C[C@H]3C[C@@H]12	inactive
O=C1CCCc2c1cc1ccc3cccc4ccc2c1c34	inactive
Nc1ccc2cc(S(=O)(=O)O)cc(O)c2c1N=Nc1ccccc1C(F)(F)F	inactive
N#CC1(c2ccc(F)cc2)CCC(=O)CC1	inactive
CCCCCOC(=O)CCCC	inactive
Nc1ccc(N)c2ccccc12	43.6 µM (active)
CCCCCCCC/C=C/CCCCCCCC1=NCCN1CCO	34.7 µM (active)
CCCC/C=C/CCCCO	inactive
Nc1cc(C(F)(F)F)ccc1S	inactive
O=C(Oc1cccc2cccnc12)c1ccccc1	inactive
O=c1cccccc1O	inactive
CCCCCCCCOC(=O)c1ccc(O)cc1	49 µM (active)
C[n+]1cc2c3c(ccc2c2ccc4cc5c(cc4c21)OCO5)OCO3	1.31 µM (active)
O=C1c2ccccc2Cc2ccccc21	inactive
CC(C)OC(=O)c1cc2c(OCC(O)CNC(C)(C)C)cccc2[nH]1 (stereo not given)	inactive
CCCCCCCCCCCCCCCS(=O)(=O)Oc1ccccc1	inactive
CCCC1O[C@@H]2C[C@H]3[C@@H]4CCC5=CC(=O)C=C[C@]5(C)[C@H]4[C@@H](O)C[C@]3(C)[C@]2(C(=O)CO)O1 (stereo not given in full)	inactive
Cc1cc2c(cc1C(F)(F)F)N(C(=O)Nc1ccc(Oc3cccnc3C)nc1)CC2	inactive
CC[C@H]1O[C@]2(CC[C@@H]1C)C[C@@H]1C[C@@H](C/C=C(\C)C[C@@H](C)/C=C/C=C3\CO[C@@H]4[C@H](O)C(C)=C[C@@H](C(=O)O1)[C@]34O)O2	21.7 µM (active)
